# The list is not random: actives were taken first. Their share in the collection is about 10%.
# IMPase cell inh = qHTS Assay for Identifying the Cell-Membrane Permeable IMPase Inhibitors. Inositol monophosphatase 1 (Rattus norvegicus), P97697. CHO-M1 cells, IP1 accumulation, HTRF TR-FRET ratio. inhibition (IP1 accumulation), % at 46.1 µM. 120,000 tested, under 10 active. AID 901, 2007; active means well fitted curve in the direction sought with a large enough effect in the signal ratio, not every such curve was filed as active; inconclusive means small, poorly fitted or top-dose-only effect, or a change in a side signal; inactive means no such curve, though single readings can be large or run the other way; the % refers to the signal ratio;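 further: cells stimulated with carbachol in lithium chloride buffer; plate controls were DMSO basal wells for no effect and reference inhibitor wells for full effect; higher means more IMPase inhibition seen as more IP1 and lower FRET ratio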
# Target sequence (P97697 whole entry, looked up): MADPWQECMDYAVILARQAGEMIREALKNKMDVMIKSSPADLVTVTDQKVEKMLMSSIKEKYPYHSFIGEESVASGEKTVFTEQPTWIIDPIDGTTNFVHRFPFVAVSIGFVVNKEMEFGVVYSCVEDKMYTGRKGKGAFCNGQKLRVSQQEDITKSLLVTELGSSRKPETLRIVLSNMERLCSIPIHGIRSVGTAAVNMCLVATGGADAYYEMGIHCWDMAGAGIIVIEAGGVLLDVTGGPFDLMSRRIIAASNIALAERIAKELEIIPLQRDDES
#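 Measured: the HTRF emission ratio (665/620 nm) plus the 620 nm donor channel, each fitted to the Hill equation to give AC50. Cells were CHO-M1 given compounds up to 46 uM and a 30 min carbachol stimulation at 37C.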
# LMNA splice mod = qHTS Assay for Modulators of Lamin A Splicing. 200,000 compounds, 0.01% hits. HeLa LMNA splicing GFP/RFP minigene ratio, 48 h. Potency, µM (doses to about 46.1 µM), for the others: top-dose ratio change, negative = inhibition, actives largely listed as inhibitors; active means well fitted inhibition curve with a large enough effect in the signal ratio, with a control signal flat, not every such curve was filed as active; inconclusive means small, poorly fitted or top-dose-only effect, or effect the other way, or a change in a side signal; the % refers to the signal ratio; further: potency means the concentration at half of the fitted maximal effect
#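 S3 HeLa cells stably expressing lamin A-EGFP splicing minigene plus DsRed2, 600 cells/well, 48 h compound exposure at 37C. Laser-scanning cytometry; analysed as GFP (500-530 nm)/RFP (575-640 nm) total intensity ratio; 0.5% DMSO vehicle.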
# HPGD inh = qHTS Assay for Inhibitors of HPGD (15-Hydroxyprostaglandin Dehydrogenase); 15-hydroxyprostaglandin dehydrogenase [NAD(+)] (Homo sapiens), P15428; purified HPGD, NADH fluorescence kinetic, PGE2 substrate; Potency, µM, for the others: top-dose activity change, negative = inhibition, usual class: inhibitors; 150,000 compounds, 4.3% hits; further: potency means the concentration at half of the fitted maximal effect
# Target sequence (P15428 whole entry, looked up): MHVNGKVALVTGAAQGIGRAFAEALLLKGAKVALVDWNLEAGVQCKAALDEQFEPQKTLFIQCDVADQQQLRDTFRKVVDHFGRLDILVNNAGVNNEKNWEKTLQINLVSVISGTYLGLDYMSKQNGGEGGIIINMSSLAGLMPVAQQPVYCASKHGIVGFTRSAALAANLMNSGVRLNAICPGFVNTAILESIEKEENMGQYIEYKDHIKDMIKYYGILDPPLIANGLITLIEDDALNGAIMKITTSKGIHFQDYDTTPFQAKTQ
#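 NADH formation kinetics: reaction with 30 uM PGE2 and 1 mM NAD+ (final), 20 nM enzyme, Tris-HCl pH 8 with Tween 20, after 15 min compound preincubation at room temperature. Fluorescence change, last versus first of five reads.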
# PNC assembly inh = High Content Assay for Compounds that inhibit the Assembly of the Perinucleolar Compartment | AID 2417, 2010 | 140,000 compounds, 3.1% hits | activity change (PNC), negative = inhibition, % at 10 µM | PC3M PTB-GFP, PNC prevalence imaging, 16 h; hits give low values;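 active means readout at or below -70, meaning at least 70% loss of cells showing the perinucleolar compartment, a nuclear body marking cancer cells; inconclusive means readout between -30 and a set limit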;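 further: plate controls were DMSO wells for no effect and camptothecin positive control wells for full effect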
#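 PC3M cells stably expressing PTB-GFP, 750–1000 cells/well, treated 16 h at 37 °C with compound (23 nl of library stock), in duplicate. After paraformaldehyde fixation and Hoechst stain, imaged at 20x; PNC prevalence scored by image analysis.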
# Luc counter = Counterscreen for Luciferase (Kinase-Glo TM) Inhibition; Luciferin 4-monooxygenase (Photuris pensylvanica), Q27757; Kinase-Glo luciferase, ATP luminescence, 8 min; Potency, µM (titrated, usually from 38.3 µM), without a hit: at the top dose activity change, negative = inhibition, most hits filed as inhibitors; 200,000 compounds, 0.28% hits; active means well fitted inhibition curve with a large enough effect; inconclusive means small, poorly fitted or top-dose-only effect; further: potency means the concentration at half of the fitted maximal effect; nearly all actives have a fitted effect of over 60% in size
#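 Substrate mix (final 50 mM imidazole pH 7.2, 50 mM KCl, 7 mM MgCl2, 10 uM ATP, 0.01% Tween 20, 0.05% BSA) plus pin-tool compound, then Kinase-Glo detection mix; 8 min ambient, luminescence read.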
# ALDH1A1 block = qHTS Assay for Inhibitors of Aldehyde Dehydrogenase 1 (ALDH1A1); AID 1030, 2008; Purified ALDH1A1, NADH fluorescence, propionaldehyde substrate; Aldehyde dehydrogenase 1A1 (Homo sapiens), P00352; Potency, µM (series often up to 75.3 µM), for inactives: at the top dose activity, negative = inhibition, usual class: inhibitors; 220,000 compounds, 7.3% hits;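 further: potency means the concentration at half of the fitted maximal effect; plate controls were no enzyme wells and a reference inhibitor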
# An asterisk follows results filed as active; ? = inconclusive; / = no result shown; [ ] = dose if it differs, or a comment. Unless noted, the call rests on the fitted dose curve; in most records, active means well fitted inhibition curve with a large enough effect (not every such curve was filed as active); inconclusive means small, poorly fitted or top-dose-only effect, or another doubt; inactive means no such curve, though single readings can be large or run the other way. Unless noted, on the % scale 0 is the no-effect control and ±100 the full control effect.
SMILES,IMPase cell inh,LMNA splice mod,HPGD inh,PNC assembly inh,Luc counter,ALDH1A1 block
CCNc1ncc2nc(CCc3ccccc3)c(=O)n(CCC#N)c2n1,/,-15%,/,/,/,?
CC(C)Oc1ccc(CNC(=O)c2cnc3sc(N4CCCC4)nn3c2=O)cc1,/,5%[46 µM],/,/,/,/
COc1ccc(OC)c(-c2noc(N3CCN(c4ccc(Cl)cc4)CC3)n2)c1,/,-13%[46 µM],/,/,/,/
COc1ccc(S(=O)(=O)Nc2ccc(S(=O)(=O)N3CCCCC3)cc2)cc1C,1,1%,-12%,0,1%,4µM*
Cc1ccccc1C(=O)N1CCN(c2ccc(NC(=S)NC(=O)c3cccs3)cc2)CC1,/,/,/,/,2%,3%
Cc1cc(-c2n[nH]c(=S)n2/N=C/c2ccccc2[N+](=O)[O-])n[nH]1,/,-2%,-26%,-16,2%,4%
COc1ccc2c(c1OC)C(=O)OC2[C@H]1c2c(cc3c(c2OC)OCO3)CCN1C (some centres undefined),-1[20.6 µM],6%,0%,/,1%[17.1 µM],0%[20.9 µM]
CCOC(=O)C1(C)C=C(Nc2cccc(C(=O)O)c2)C(=O)N1c1cccc(C(=O)O)c1 (centres undefined),6,/,/,/,/,/
Cc1ccc(C(=O)NC(=S)Nc2ccc(S(=O)(=O)N(C)c3ccccc3)cc2)cc1,0,6%,-7%,?,-5%,11µM*
O=C(O)C1CC=CCC1C(=O)Nc1ccc(S(=O)(=O)N2CCCc3ccccc32)cc1 (centres undefined),3,?,-15%,9,2%,22µM*
CCn1c(SCC(=O)N2c3ccccc3Sc3ccccc32)nc2c1c(=O)n(C)c(=O)n2C,-5,2%,-12%,28,-3%,11µM*
CC[N+]1(C)CCC(=C2c3ccccc3CC(=O)c3sccc32)CC1 (centres undefined),13,24%,-7%,-10,-1%,2%
CCOC(=O)c1c(C)c(C(=O)N2CCN(c3ccccc3)CC2)c(C)n1C,/,/,/,/,2%,-4%
CCC(C)n1c(=N)c(C(=O)NCc2ccccc2)cc2c(=O)n3cc(C)ccc3nc21 (centres undefined),-2,/,/,/,/,/
COc1cccc(C(=O)Oc2ccccc2/C=C\C(=O)c2cc3ccccc3o2)c1,10,?,-30%,25,-2%,-10%
Cc1cc(C(C)(C)C)cc(S(=O)(=O)Nc2ccc(O)c(C(=O)O)c2)c1C,-6,25%,?,37,-3%,4µM*
COc1ccc2nc(NC(=O)CSc3nnc(N)s3)sc2c1,5,-10%,-12%,?,0%,2%
CC(=O)Nc1sc2c(c1C#N)CCCCC2,-1,-15%,-12%,11,-1%,?
COc1cc(N2CCCC2)ccc1C=O,/,7%[46 µM],/,/,3%,13µM*
COc1ccc(NC(=S)Nc2cc(-c3ccccc3)[nH]n2)cc1Cl,11,?,-29%,?,3%,10µM*
CC(C)NC(=O)c1ccc2c(=O)n(CC3CCCO3)c(=S)[nH]c2c1 (centres undefined),/,/,/,/,1%,1.4µM*
CN(C)C1(CNC(=O)COc2ccc([N+](=O)[O-])cc2)CCCCC1,/,-1%[46 µM],/,/,/,/
CCCn1c(SCC(=O)N2c3ccccc3CCc3ccccc32)nc2c1c(=O)n(C)c(=O)n2C,-1,-8%,-13%,?,-3%,11µM*
O=C(NCc1ccc2c(c1)OCO2)C1CCC(CNS(=O)(=O)c2ccccc2)CC1 (centres undefined),-1,-10%,-26%,320,-2%,6.3µM*
COc1ccc(NC(=O)N2CC3(CCN(C(=O)c4cccc(F)c4)CC3)C2)cc1,/,/,-10%,/,0%,?
SMILES,IMPase cell inh,LMNA splice mod,HPGD inh,PNC assembly inh,Luc counter,ALDH1A1 block
CCCNC(=O)NC(=O)COC(=O)c1ccc(S(=O)(=O)N(C)c2ccccc2OC)cc1,/,?,/,/,0%,13µM*
O=C(CSc1nc2scc(-c3ccccc3)c2c(=O)[nH]1)NC1CCCCC1,/,/,/,/,/,2%
CC1=C(C(=O)Nc2ccccc2C)C(c2cccs2)NC(=S)N1 (centres undefined),/,-13%,-14%,?,0%,13µM*
CCN(CC)c1ccc(N)cc1,/,/,-16%,/,/,3.2µM*
O=C(CNC(=S)N(Cc1ccccc1F)C1CCCCC1)NC1CC1,-14,4%,-6%,9,-5%,13µM*
CCC(=O)[C@@H](c1ccccc1)c1ccccn1,/,/,-3%,/,-3%[7.66 µM],25%[13.5 µM]
O=Cc1ccc(-n2cccn2)cc1,/,/,/,/,-4%,?
COc1ccc(CN2CC(C(=O)NCCN3CCOCC3)CC2=O)cc1 (centres undefined),19,14%,-2%,-90*,1%,7%
O=C(Oc1oc(-c2ccco2)nc1C=Nc1ccccc1)c1ccco1,-4,11%,2µM*,?,-2%,?
CCCNC(=O)C1CCN(S(=O)(=O)c2ccc3c(c2)CCCN3C(C)=O)CC1,/,14%[46 µM],/,/,/,/
Cc1cc(C2C(C#N)=C(N)SC(N)=C2C#N)c(C)s1,?,4%,20µM*,28,1%,25µM*
COCC1C2CC[C@H]3C(OCc4ccc(OC)cc4)OC[C@]4(C)[C@H]3C2=C(CN4C(=O)OC(C)(C)C)[C@H](C)C1COC (some centres undefined),/,/,?,/,-5%,?
O=C(c1ccc(Cl)cc1)c1c[nH]c(C(=O)C(Cl)(Cl)Cl)c1,-2,-11%,?,-13,-2%,8.9µM*
Cc1ccc(OCC2Cn3c(nc4c3c(=O)[nH]c(=O)n4C)O2)cc1 (centres undefined),6,-7%,-6%,-103*,-2%,15%
N#Cc1c(N)[nH]c(=S)c(C#N)c1-c1ccccc1,?,-5%,-24%,16,12%,28µM*
COc1ccc(C(=O)N2CCCC(c3nc(-c4cc(OC)c(OC)c(OC)c4)no3)C2)cc1 (centres undefined),0[1.84 µM],0%,25µM*,?,0%,11%
Cc1cccc(OCCOC(=O)Nc2ccccc2)c1,/,1%,-8%,-10,-2%,6%
COc1ccc(NC(=O)C(=O)NCc2ccco2)c(OC)c1,1,/,/,/,/,/
CC1CCCC/C1=N\Nc1ccc(S(N)(=O)=O)cc1[N+](=O)[O-] (centres undefined),/,-6%,-11%,-8,-2%,-8%
CCCSc1nnc(NC(=O)Nc2ccccc2)s1,-2,-10%,1%,-11,0%,0%
Cc1c(N=Nc2c(-c3ccc([N+](=O)[O-])cc3)[nH]n(C(N)=S)c2=O)cccc1[N+](=O)[O-],/,/,/,/,-2%,22µM*
COc1cccc(C2=NOC(C(=O)Nc3cccc(C(C)=O)c3)C2)c1 (centres undefined),-5,22%,-22%,42,-4%,4µM*
COC(=O)NC(/C=C/c1ccccc1)C(C(C)=O)C(=O)OC (centres undefined),/,/,-9%,/,-1%,-3%
